Test results reported in PubChem BioAssay AID431 (Sanford-Burnham Center for Chemical Genomics, 2006).
Among all 63,000 compounds or so, about 1,100 (1.7%) were called active. The list comes from a sample in which actives are over-represented; it also holds similar structures and randomly drawn compounds. Results with a measured potency or affinity are listed apart. Values without a mark were called inactive.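 How the source made its calls: active means compounds whose percent cytotoxicity in the single-dose primary screen, scaled between solvent and toxic-drug controls, exceeds 50; inactive means the rest.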

Test: viability loss of HPDE-C7K cells – cell-based, fluorescence, HTS, primary screen (AID 431);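 further: 0% = DMSO solvent wells and 100% = doxorubicin-treated wells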
Conditions: HPDE-C7K KRASV12 cells, Alamar Blue viability, 48 h; at 10 µM; active compounds read high

Row | Structure (SMILES) | cytotoxicity
1 | O=C(Cc1cccs1)Nc1nc(-c2ccccc2)cs1 | -14.2%
2 | CCOC(=O)N1CCN(C(=O)Cn2nc(C)c3sc4ccccc4c3c2=O)CC1 | -5%
3 | Cc1nc(N)sc1-c1csc(Nc2ccccc2)n1 | 49%
4 | O=C(O)CCc1cc(I)c(Oc2ccc(O)c(I)c2)c(I)c1 | 81.2% (active)
5 | Cc1ccccc1C(=O)N1CCC(C(=O)Nc2cccc(F)c2)CC1 | 3%
6 | COc1ccc(-c2ccc(SCC(=O)N3CCOCC3)nn2)cc1 | -3.5%
7 | Cc1ccc2nsnc2c1S(=O)(=O)N1CCN(C(=O)C2CCCO2)CC1 (centres undefined) | -15.6%
8 | Cc1oc(-c2ccc(Cl)cc2)nc1CN1CCC(C(=O)N2CCN(c3ccccn3)CC2)CC1 | 8%
9 | Cc1ccc(OCc2nc(-c3ccccn3)no2)c(Br)c1 | 26.3%
10 | Cc1nc2cc(-c3cccc(F)c3)nn2c(C)c1CCC(=O)N1CCN(c2ccccn2)CC1 | -4.7%
11 | FC(F)(F)c1cccc(CN2CCCCCC2)c1 | -5.3%
12 | O=C(CSc1nc(Nc2ccccc2)nc(N2CCOCC2)n1)N1CCCC1 | 5.4%
13 | Cc1ccc(C2CC(=O)NC(SCC(=O)OCc3ccccc3)=C2C#N)o1 (centres undefined) | 55.7% (active)
14 | Cc1n[nH]c(C)c1Cc1ccc(C(=O)O)cc1 | -13.2%
15 | CCN(Cc1cc2ccccc2[nH]c1=O)C(=O)C1CCCCC1 | -7.8%
16 | c1ccc(Cn2nnc3c(N4CCCC4)ncnc32)cc1 | 8.8%
17 | OCc1ccnc2c(O)cccc12 | 11.7%
18 | CCOC(=O)c1ccc(NC(=O)CCc2ccc(CC)o2)cc1 | 8.4%
19 | C=CCNc1ncnc2c1ncn2C1OC(CO)C(O)C1O (centres undefined) | 53.6% (active)
20 | COc1cc(C2C3=C(Nc4ncnn42)c2ccccc2CC3)cc(OC)c1OC (centres undefined) | 62.6% (active)
21 | CC(C)(C)NC(=O)CSc1nsc(SCC(=O)NC(C)(C)C)c1C#N | 11.8%
22 | CCc1sc(C(=O)NC)cc1Br | -2.9%

Row | Structure (SMILES) | cytotoxicity
23 | CCn1c(=O)cc(OCC(=O)NC2CCCCC2)c2ccccc21 | -1.2%
24 | CCn1c2ccccc2c2cc(CN3CCN(C(=O)c4ccco4)CC3)ccc21 | -16%
25 | CCn1c2ccccc2c2cc(N)ccc21 | 22.9%
26 | O=C(Cc1ccc(Cl)cc1)Nc1ccc(N2CCN(C(=O)c3ccco3)CC2)c(Cl)c1 | 21.6%
27 | c1ccc(Cn2nnnc2C(c2cccs2)N2CCOCC2)cc1 (centres undefined) | -11.8%
28 | CCOC(=O)c1[nH]c2ccc(F)cc2c1N=C(C)N(CC)CC | -17.4%
29 | O=c1c2ccccc2nnn1CSc1nc2cc(Cl)ccc2c(=O)n1Cc1ccco1 | 6.2%
30 | CCCCCOc1ccc(NS(C)(=O)=O)cc1 | -26.8%
31 | COC(=O)c1[nH]c2ccc(C)cc2c1NS(=O)(=O)c1ccc(F)c(C)c1 | 10.9%
32 | COCCOC(=O)c1[nH]c2c(c1C)C(=O)CC(c1cc(OC)ccc1OC)C2 (centres undefined) | -6.8%
33 | CCC(c1nnnn1C1CCCC1)N(Cc1cccs1)Cc1cc2cc(C)ccc2[nH]c1=O (centres undefined) | 68.3% (active)
34 | COc1ccc(N2CCN(C(c3ccccc3)c3nnnn3Cc3ccc(F)cc3)CC2)cc1 (centres undefined) | -7.5%
35 | CCN(Cc1ccccc1)Cc1c(F)cccc1F | -14.3%
36 | CCNc1nc(Oc2ccc(=O)n(-c3ccccc3)n2)nc(N2CCOCC2)n1 | 4.3%
37 | CCN(C(=O)c1ccc(C(C)(C)C)cc1)c1nnc(Cn2nnc3ccccc32)s1 | 88.4% (active)
38 | O=C1NC2(CCCCC2)N=C1c1ccccc1 | 0.3%
39 | CC(C)Cc1nc(N2CCN(C(=O)C(C)C)CC2)c(C#N)c2c1CCC2 | -14.5%
40 | CC(C)(C)C(=O)/C=C(N)/C=C/c1ccccc1 | -7%
41 | CCOc1ccc(S(=O)(=O)Nc2cccc(Cl)c2)cc1 | 65% (active)
42 | CCOc1ccc(N(CC(=O)NCc2cccs2)S(=O)(=O)c2c(C)noc2C)cc1 | -1.7%
43 | O=C(Nc1ccc2oc(Cc3ccc(Cl)cc3)nc2c1)c1cccnc1 | 58.3% (active)
44 | CCCn1nc(NC(=O)c2cccs2)c2cc3cc(OC)ccc3nc21 | -25.3%

Row | Structure (SMILES) | cytotoxicity
45 | Cc1cc(-c2ccccc2)nc(N2CCN(c3ccccn3)CC2)n1 | 5.4%
46 | Cc1cc2n(n1)C(c1ccccc1)Nc1ccccc1-2 (centres undefined) | 15.3%
47 | COc1ccccc1NC(=O)Nc1c(C)n(C)n(-c2ccccc2)c1=O | -1.8%
48 | CCC(Sc1nc(=O)cc(N)n1CCc1ccccc1)C(=O)Nc1cc(C)on1 (centres undefined) | -10.3%
49 | O=C(Nc1cccc2ccccc12)N1CCN(c2ccccc2)CC1 | 10.4%
50 | CCOC(=O)CSC1=C(C#N)C(c2ccc(F)cc2)C(C(C)=O)=C(C)N1 (centres undefined) | -0.1%
51 | Cc1ccc(NC(=O)CC2Nc3ccccc3NC2=O)cc1Cl (centres undefined) | 51.6% (active)
52 | N#Cc1c(NCCCO)nc(-c2ccccc2)c2c1CCCC2 | 20.2%
53 | COc1ccc(-c2[nH]c(-c3ccc(F)cc3)nc2SCC(=O)NCc2ccco2)cc1OC | 6.3%
54 | CC(C)c1nc(SCc2ccccn2)c2c(=O)n(C)c(=O)n(C)c2n1 | 1.9%
55 | CN(C)CC(C(=O)c1ccccc1)c1ccccc1 (centres undefined) | 100% (active)
56 | COc1ccc(C2=NOC(Cn3c(Cc4ccc(Cl)cc4)nc4c3c(=O)n(C)c(=O)n4C)C2)cc1 (centres undefined) | 1.7%
57 | COC(=O)C1=C(C)N(C)C(C)=C(C(=O)OC)C1c1ccncc1 | -1%
58 | Cn1cc(S(=O)(=O)CC(=O)N2CCc3ccccc32)c2ccccc21 | 26.9%
59 | COc1ccc2c3c(cccc13)OCC2=O | 18.6%
60 | Cn1nc(-c2ccc(Cl)cc2)c2cc(C(=O)N3CCN(c4ccccn4)CC3)sc21 | -7.2%
61 | O=C(Nc1nnc(-c2cccs2)o1)c1cccc(Oc2ccccc2)c1 | 35.3%
62 | CCOC(=O)c1[nH]c2ccc(F)cc2c1NC(=O)CN1CCc2cc(OC)c(OC)cc2C1 | -3.4%
63 | COc1ccc(OCC(O)Cn2c(=N)n(Cc3ccccc3)c3ccccc32)cc1 (centres undefined) | 22.1%
64 | CCN1CCN(c2c(Cl)cccc2NC(=O)c2ccc(Br)o2)CC1 | 10%
